Test results published in the supplement of paper PMC6555819.

Assays:
Assay in all cases: PBM binding z-score (relative to random genomic background probes); higher = stronger binding; sequences stand for … in GC…GCGATTGACAGCGTAGAATGAAGG
[1] = tested on: FXR:RXRa (NR concentration 270 nM, RXRa partner concentration 90 nM)
How it was run: (§1)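 Ligand-free nuclear receptor dimers were applied to custom Agilent 4×180K protein-binding microarrays whose double-stranded probes carried direct-repeat seeds, single-nucleotide variants, half-site ablations and random human genomic background sequences in 34-nt variable regions. Incubation lasted 1 h. Binding z-scores were computed against the random background probes from regression-normalized fluorescence.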

[2] = tested on: LXRa:RXRa (NR concentration 270 nM, RXRa partner concentration 90 nM)
How it was run: as §1

[3] = tested on: LXRa homodimer (NR concentration 270 nM)
How it was run: as §1

[4] = tested on: LXRb:RXRa (NR concentration 270 nM, RXRa partner concentration 90 nM)
How it was run: as §1

[5] = tested on: LXRb homodimer (NR concentration 270 nM)
How it was run: as §1

[6] = tested on: PPARa:RXRa (NR concentration 270 nM, RXRa partner concentration 90 nM)
How it was run: as §1

[7] = tested on: PPARg:RXRa (NR concentration 180 nM, RXRa partner concentration 90 nM)
How it was run: as §1

[8] = tested on: PPARg:RXRa 270nM:90nM, anti-RXR (NR concentration 270 nM, RXRa partner concentration 90 nM)
How it was run: as §1

[9] = tested on: PPARg:RXRa 30nM:10nM, anti-RXR (NR concentration 30 nM, RXRa partner concentration 10 nM)
How it was run: as §1

[10] = tested on: PPARg:RXRa 90nM:30nM, anti-RXR (NR concentration 90 nM, RXRa partner concentration 30 nM)
How it was run: as §1

[11] = tested on: PPARg:RXRa DBDmut IVT, anti-RXR (DBD mutation: RXRa K156A/R161A, NR concentration 270 nM, RXRa partner concentration 90 nM)
How it was run: as §1

[12] = tested on: PPARg:RXRa IVT, anti-PPARg (NR concentration 270 nM, RXRa partner concentration 90 nM)
How it was run: as §1

[13] = tested on: PPARg DBDmut:RXRa IVT, anti-PPARg (DBD mutation: PPARg1 K132A/R137A, NR concentration 270 nM, RXRa partner concentration 90 nM)
How it was run: as §1

[14] = tested on: PPARg DBDmut IVT, anti-PPARg (DBD mutation: PPARg1 K132A/R137A, NR concentration 270 nM)
How it was run: as §1

[15] = tested on: PPARg homodimer (NR concentration 180 nM)
How it was run: as §1

[16] = tested on: PXR:RXRa (NR concentration 270 nM, RXRa partner concentration 90 nM)
How it was run: as §1

[17] = tested on: PXR homodimer (NR concentration 270 nM)
How it was run: as §1

[18] = tested on: RARa:RXR (NR concentration 270 nM, RXRa partner concentration 90 nM)
How it was run: as §1

[19] = tested on: RARa homodimer (NR concentration 270 nM)
How it was run: as §1

[20] = tested on: RARb:RXRa (NR concentration 270 nM, RXRa partner concentration 90 nM)
How it was run: as §1

Q: How did the PBM binding z-score [1] turn out when TCTTGTAGAACAAAGGTTAAGAAAGCCGAAGCCT was run?
A: 1.11

Q: What about the PBM binding z-score [2] of the same sequence?
A: 1.68

Q: And the PBM binding z-score [3]?
A: -0.0357

Q: What about the PBM binding z-score [4] of the same sequence?
A: 1.97

Q: What about the PBM binding z-score [5] of the same sequence?
A: -0.155

Q: What about the PBM binding z-score [6] of the same sequence?
A: 4.32

Q: What about the PBM binding z-score [7] of the same sequence?
A: 7.84

Q: What about the PBM binding z-score [8] of the same sequence?
A: 7.99

Q: What about the PBM binding z-score [9] of the same sequence?
A: 7.71

Q: And the PBM binding z-score [10]?
A: 8.74

Q: What about the PBM binding z-score [11] of the same sequence?
A: 2.26

Q: And the PBM binding z-score [12]?
A: 3.87

Q: What about the PBM binding z-score [13] of the same sequence?
A: 0.00137

Q: And the PBM binding z-score [14]?
A: 0.832

Q: What about the PBM binding z-score [15] of the same sequence?
A: 0.868

Q: And the PBM binding z-score [16]?
A: 1.31

Q: And the PBM binding z-score [17]?
A: -0.451

Q: And the PBM binding z-score [18]?
A: 2.33

Q: What about the PBM binding z-score [19] of the same sequence?
A: 0.221

Q: And the PBM binding z-score [20]?
A: 1.81

Q: How did the PBM binding z-score [1] turn out when TCGAGTAGGTTAGGCGCATTCAGAATGGCGTCGA was run?
A: -0.434

Q: What about the PBM binding z-score [2] of the same sequence?
A: -0.29

Q: And the PBM binding z-score [3]?
A: -0.682

Q: What about the PBM binding z-score [4] of the same sequence?
A: -0.547

Q: What about the PBM binding z-score [5] of the same sequence?
A: -1.16

Q: What about the PBM binding z-score [6] of the same sequence?
A: 0.216

Q: What about the PBM binding z-score [7] of the same sequence?
A: -0.326

Q: And the PBM binding z-score [8]?
A: 0.786

Q: What about the PBM binding z-score [9] of the same sequence?
A: 0.835

Q: And the PBM binding z-score [10]?
A: 0.489

Q: And the PBM binding z-score [11]?
A: 1.8

Q: What about the PBM binding z-score [12] of the same sequence?
A: 0.832

Q: And the PBM binding z-score [13]?
A: -1.24

Q: What about the PBM binding z-score [14] of the same sequence?
A: -1.21

Q: What about the PBM binding z-score [15] of the same sequence?
A: -1.2

Q: And the PBM binding z-score [16]?
A: -0.58

Q: What about the PBM binding z-score [17] of the same sequence?
A: -0.715

Q: What about the PBM binding z-score [18] of the same sequence?
A: -0.497

Q: What about the PBM binding z-score [19] of the same sequence?
A: -1.02

Q: And the PBM binding z-score [20]?
A: 0.105

Q: How did the PBM binding z-score [1] turn out when CCTTACGCGTCACTCCAGGTTATAGCATCGGAGT was run?
A: 1.11

Q: What about the PBM binding z-score [2] of the same sequence?
A: 4.05

Q: And the PBM binding z-score [3]?
A: 1.55

Q: And the PBM binding z-score [4]?
A: 1.36

Q: What about the PBM binding z-score [5] of the same sequence?
A: 0.803

Q: And the PBM binding z-score [6]?
A: 0.54

Q: What about the PBM binding z-score [7] of the same sequence?
A: 0.559

Q: And the PBM binding z-score [8]?
A: -0.0823

Q: What about the PBM binding z-score [9] of the same sequence?
A: -0.223

Q: What about the PBM binding z-score [10] of the same sequence?
A: -0.192

Q: What about the PBM binding z-score [11] of the same sequence?
A: 0.0955

Q: And the PBM binding z-score [12]?
A: 0.368

Q: And the PBM binding z-score [13]?
A: 0.286

Q: And the PBM binding z-score [14]?
A: 1

Q: And the PBM binding z-score [15]?
A: 1.16

Q: And the PBM binding z-score [16]?
A: 0.484

Q: What about the PBM binding z-score [17] of the same sequence?
A: 0.825

Q: And the PBM binding z-score [18]?
A: 0.345

Q: What about the PBM binding z-score [19] of the same sequence?
A: 0.837

Q: What about the PBM binding z-score [20] of the same sequence?
A: 0.333

Q: How did the PBM binding z-score [1] turn out when TAGCCTAGGTCATGGGGGCCAGTATAGTGTCGGC was run?
A: 4.96

Q: And the PBM binding z-score [2]?
A: 4

Q: What about the PBM binding z-score [3] of the same sequence?
A: 0.742

Q: What about the PBM binding z-score [4] of the same sequence?
A: 4.86

Q: What about the PBM binding z-score [5] of the same sequence?
A: 5.38

Q: What about the PBM binding z-score [6] of the same sequence?
A: 4.64

Q: What about the PBM binding z-score [7] of the same sequence?
A: 4.04

Q: What about the PBM binding z-score [8] of the same sequence?
A: 4.26

Q: What about the PBM binding z-score [9] of the same sequence?
A: 1.09

Q: And the PBM binding z-score [10]?
A: 3.11

Q: And the PBM binding z-score [11]?
A: 1.91

Q: What about the PBM binding z-score [12] of the same sequence?
A: 4.23

Q: What about the PBM binding z-score [13] of the same sequence?
A: 4.89

Q: What about the PBM binding z-score [14] of the same sequence?
A: 4.09

Q: What about the PBM binding z-score [15] of the same sequence?
A: 2.19

Q: What about the PBM binding z-score [16] of the same sequence?
A: 3.01

Q: And the PBM binding z-score [17]?
A: 0.254

Q: And the PBM binding z-score [18]?
A: 3.41

Q: What about the PBM binding z-score [19] of the same sequence?
A: 0.4

Q: What about the PBM binding z-score [20] of the same sequence?
A: 4.04

Q: What does the source list for CGAACTAGGTCAGAACAGGACAGGGAAGGATGAT?
A: PBM binding z-score [1]: 1.5; PBM binding z-score [2]: 1.01; PBM binding z-score [3]: 0.0984; PBM binding z-score [4]: 0.515; PBM binding z-score [5]: -0.138; PBM binding z-score [6]: 3.4; PBM binding z-score [7]: 5.45; PBM binding z-score [8]: 4.61; PBM binding z-score [9]: 1.99; PBM binding z-score [10]: 3.65; PBM binding z-score [11]: 7.1; PBM binding z-score [12]: 7.39; PBM binding z-score [13]: 2; PBM binding z-score [14]: 3.12; PBM binding z-score [15]: 1.1; PBM binding z-score [16]: 0.778; PBM binding z-score [17]: 0.31; PBM binding z-score [18]: 2.03; PBM binding z-score [19]: 0.307; PBM binding z-score [20]: 3.02

Q: TTTATTAGTTGAAGGGCAACCGACGAGTCCGTTT was tested. Which PBM binding z-score [1] did it give?
A: 0.831

Q: And the PBM binding z-score [2]?
A: 0.834

Q: And the PBM binding z-score [3]?
A: 0.746

Q: What about the PBM binding z-score [4] of the same sequence?
A: 0.739

Q: What about the PBM binding z-score [5] of the same sequence?
A: 0.614

Q: And the PBM binding z-score [6]?
A: 0.899

Q: And the PBM binding z-score [7]?
A: 0.644

Q: And the PBM binding z-score [8]?
A: 1.71

Q: What about the PBM binding z-score [9] of the same sequence?
A: 1.09

Q: And the PBM binding z-score [10]?
A: 1.95

Q: And the PBM binding z-score [11]?
A: 0.976

Q: What about the PBM binding z-score [12] of the same sequence?
A: 0.967

Q: What about the PBM binding z-score [13] of the same sequence?
A: 0.878

Q: And the PBM binding z-score [14]?
A: 1.23

Q: What about the PBM binding z-score [15] of the same sequence?
A: 1.41

Q: And the PBM binding z-score [16]?
A: 0.818

Q: And the PBM binding z-score [17]?
A: 1.45

Q: And the PBM binding z-score [18]?
A: 0.575

Q: And the PBM binding z-score [19]?
A: 1.48

Q: What about the PBM binding z-score [20] of the same sequence?
A: 1.68

Q: With CGTCCAAGGTCAGAGAGGTCAGTAAATGCCGAGT as the sequence, how does the PBM binding z-score [1] read?
A: 5.8

Q: And the PBM binding z-score [2]?
A: 4.99

Q: And the PBM binding z-score [3]?
A: 3.02

Q: And the PBM binding z-score [4]?
A: 4.55

Q: What about the PBM binding z-score [5] of the same sequence?
A: 0.428

Q: What about the PBM binding z-score [6] of the same sequence?
A: 4.81

Q: What about the PBM binding z-score [7] of the same sequence?
A: 3.48

Q: And the PBM binding z-score [8]?
A: 4.16

Q: And the PBM binding z-score [9]?
A: 1.04

Q: What about the PBM binding z-score [10] of the same sequence?
A: 2.7

Q: And the PBM binding z-score [11]?
A: 2.74

Q: And the PBM binding z-score [12]?
A: 3.23

Q: What about the PBM binding z-score [13] of the same sequence?
A: 0.177

Q: And the PBM binding z-score [14]?
A: 0.266

Q: What about the PBM binding z-score [15] of the same sequence?
A: 4.38

Q: What about the PBM binding z-score [16] of the same sequence?
A: 5.96

Q: What about the PBM binding z-score [17] of the same sequence?
A: 12

Q: What about the PBM binding z-score [18] of the same sequence?
A: 5.41

Q: And the PBM binding z-score [19]?
A: 1.88

Q: What about the PBM binding z-score [20] of the same sequence?
A: 5.28
